# Screening data deposited in PubChem BioAssay by National Center for Advancing Translational Sciences (NCATS).
# The list is not random: actives were taken first. Their share in the collection is about 3.4%.
# VDR inhibitor: Inhibitors of the vitamin D receptor (VDR): qHTS; hit rate 0.93% among 400,000; VDR-SRC2-3 peptide fluorescence polarization, 2 h; AID 504847, 2011; Vitamin D3 receptor (Homo sapiens), P11473; Potency, µM, inactives show max response, negative = inhibition, hits mostly inhibitors; also: % is scaled to controls: 0 for no effect and ±100 for the full control effect
#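 Measured by FP: displacement of SRC2-3 coactivator peptide from VDR by library compounds, following a two-hour ambient incubation.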
# Mito fusion act: qHTS Assay for Small Molecule Inhibitors of Mitochondrial Division or Activators of Mitochondrial Fusion; Potency, µM (series often up to 46.1 µM), for inactives: at the top dose growth rescue (activation), usual class: activators; hit rate 0.23% among 320,000; S. cerevisiae fusion-defective mutant growth rescue, CellTiterGlo 48 h; also: % of control where 0% means no effect; nearly all actives have a fitted effect of over 45% in size
#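 Compounds are tested for their ability to restore growth of mitochondrial fusion-defective yeast strains at non-permissive 37C in YPEG medium over 48 hours. Viability is quantified by luciferase luminescence.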
# GLS inh: qHTS for Inhibitors of Glutaminase (GLS); Glutaminase kidney isoform, mitochondrial (Homo sapiens), O94925; GLS enzymatic activity, qHTS titration; Potency, µM (doses to about 45.5 µM), without a hit: at the top dose activity change, negative = inhibition, actives largely listed as inhibitors; hit rate 0.21% among 410,000; also: % is scaled to controls: 0 for no effect and ±100 for the full control effect
#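 Coupled fluorescence readout: glutamate oxidase/HRP/Amplex Red detect glutamate formed by hKGA from L-glutamine (1 mM solution added). Buffer 45 mM KH2PO4 pH 8.2, 0.02% Tween-20; reads at t0 and 30 min RT.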
# GCN5L2 inh: qHTS Assay for Inhibitors of GCN5L2; hit rate 0.21% among 390,000; Potency, µM (series often up to 58.9 µM), for the others: top-dose activity change, negative = inhibition, most hits filed as inhibitors; AID 504327, 2011; Histone acetyltransferase KAT2A (Homo sapiens), Q92830; GCN5L2 HAT assay, ThioGlo1 CoA-SH fluorescence; also: % is scaled to controls: 0 for no effect and ±100 for the full control effect
#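 ThioGlo1-coupled HAT assay: 20nM GCN5L2, 70uM acetyl-CoA, 75uM H3(1-25) peptide, pH 7.5. Fluorescence read at 340/540nm at start and after 20 min at room temperature.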
# PKM2 activator: qHTS Assay for Activators of Human Muscle isoform 2 Pyruvate Kinase | Pyruvate kinase PKM (Homo sapiens), P14618 | purified PKM2, Kinase-Glo ATP luminescence, activation; response scale: 0% is enzyme alone, no compound | Potency, µM (top dose mostly 57.5 µM), for the others: top-dose activation, hits mostly activators | hit rate 0.34% among 260,000; also: % is scaled to controls: 0 for no effect and ±100 for the full control effect; nearly all actives have a fitted effect of over 55% in size
# Target sequence (P14618 whole entry, looked up, canonical isoform): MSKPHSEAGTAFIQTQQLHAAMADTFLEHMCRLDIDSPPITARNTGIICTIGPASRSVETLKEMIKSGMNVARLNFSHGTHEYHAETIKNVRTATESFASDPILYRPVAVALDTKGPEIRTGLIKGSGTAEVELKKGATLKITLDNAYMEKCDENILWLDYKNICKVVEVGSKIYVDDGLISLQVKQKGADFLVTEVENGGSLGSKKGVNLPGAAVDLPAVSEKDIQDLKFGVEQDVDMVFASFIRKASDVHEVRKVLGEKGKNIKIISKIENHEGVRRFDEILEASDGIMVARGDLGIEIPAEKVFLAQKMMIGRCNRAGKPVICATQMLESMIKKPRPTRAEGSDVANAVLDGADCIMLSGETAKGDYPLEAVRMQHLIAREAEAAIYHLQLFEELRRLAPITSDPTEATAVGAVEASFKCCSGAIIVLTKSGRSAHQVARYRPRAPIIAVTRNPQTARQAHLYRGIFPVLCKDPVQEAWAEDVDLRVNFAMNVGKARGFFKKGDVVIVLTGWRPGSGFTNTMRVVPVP
#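 Kinase-Glo luminescence reports ATP generated from ADP (0.1 mM) and PEP (0.5 mM) by purified hPK-M2 after 1 h at room temperature, pH 7.2 imidazole buffer; intermediate enzyme activity allows detecting inhibitors and activators.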
# PLK1 PBD inh: qHTS for Inhibitors of PLK1-PDB (polo-like kinase 1 - polo-box domain): Primary Screen | Serine/threonine-protein kinase PLK1 (Homo sapiens), P53350 | Plk1 PBD binding of FITC phosphopeptide, fluorescence polarization | Potency, µM, without a hit: max response, negative = inhibition, most hits filed as inhibitors | hit rate 2.8% among 360,000 | AID 720504, 2013; also: series mostly up to about 57 µM; % is scaled to controls: 0 for no effect and ±100 for the full control effect; nearly all actives have a fitted effect of over 65% in size
# * = called active by the depositor; ? = inconclusive; . = not tested or not shown; [ ] = another dose, or the depositor's remark. Calls follow the shape of the dose curve; as a rule, active = well fitted curve in the direction sought with a large enough effect; inconclusive = small, poorly fitted or top-dose-only effect, or another doubt; inactive = no such curve, though single readings can be large; an effect the other way counts as inactive or inconclusive. Potency is read from the fitted curve at half-maximal effect.
SMILES,VDR inhibitor,Mito fusion act,GLS inh,GCN5L2 inh,PKM2 activator,PLK1 PBD inh
O=C(Nc1cccc(S(=O)(=O)Nc2ccc(Cl)cc2)c1)c1ccc[n+]([O-])c1,8.9%,3.4%,-3.9%,-13.7%,7.2%,-4.7%
Cc1ccc(S(=O)(=O)NC(=O)c2cc(C)n(-c3cc(S(=O)(=O)N4CCOCC4)ccc3N3CCCC3)c2C)cc1,18.0%,2.8%,1.8%,-12.4%,-5.1%,29.9µM*
CCOP(=O)(OCC)C(C#N)=C1SCN(c2ccc(Cl)cc2)CS1,?,-1.8%,50.8%,-24.5%,0.0%,26.7µM*
Cc1ccc(SC[C@H](Cc2ccccc2)N2CCN(CC(C)C)CCC2=O)cc1,-23.8%,-5.3%,-2.7%,4.1%,-0.6%,-8.6%
Cc1ccc(S(=O)(=O)N2CC=C(C(=O)NC3CCCC3)CC2)cc1,?,-16.7%,4.3%,-0.6%,.,26.7µM*
Cc1ccc(S(=O)(=O)c2cc(O)ccc2O)cc1C,0.6%,-1.9%,58.4%,-1.1%,15.8µM*,1.6%
O=C1S/C(=C\c2ccc(N3CCOCC3)o2)C(=O)N1Cc1ccc(F)cc1,?,-1.9%,?,?,2µM*,35.5%
CC(C)(C)c1ccc(C(=O)N2[C@H](COCc3ccccc3)C=CS2(=O)=O)cc1,.,.,0.0%,.,.,-19.6%
CC(C)Cn1c(SCC(=O)Nc2cccc(S(N)(=O)=O)c2)nc2ccccc2c1=O,-3.6%,-6.7%,5.2%,-13.6%,.,?
Oc1ccc(/C=N/N2CCN(C3c4ccccc4-c4ccccc43)CC2)cc1O,-0.9%,4.3%,11.2µM*,-15.2%,?,-4.5%
Cc1ncc(CO)c(/C=N/NC(=S)Nc2ccc(Cl)c(Cl)c2)c1O,?,-1.5%,-7.9%,-19.8%,-6.1%,26.7µM*
O=C(O)c1cc(Cl)c(Cl)cc1C(=O)Nc1cccc2cccnc12,0.2%,3.2%,11.4%,-2.0%,-0.6%,-1.2%
CC1NC(C(=O)O)Cc2c1[nH]c1ccccc21 (stereo unspecified),3.4%,.,.,-27.8%,.,.
CCOC(=O)c1c(NC(=O)c2ccccc2Cl)sc2c1CCc1ccccc1-2,?,11.2µM*,10µM*,-29.7%,-18.4%,6.7µM*
COC(=O)C1C[C@@H]2C3=C(C(=O)[C@@](C)(NC(=O)c4ccccc4)C3[C@H](C(=O)OC)C1)[C@H](C)n1c(=O)n(-c3ccccc3)c(=O)n12 (stereo partly specified),-13.3%,.,.,.,.,.
CNc1ccc(/C=C(\CCC(=O)O)c2nc3ccccc3s2)cc1[N+](=O)[O-],-1.3%,-17.7%,-22.8%,-4.0%,1.8%,-21.1%
COC(=O)[C@@]1(Cc2ccccc2)[C@H]2c3cc(C(=O)N(C)C)n(Cc4ccccc4)c3C[C@H]2CN1C(=O)c1ccccc1,.,.,.,.,-2.1%,.
CC1CCN(C(=O)c2cccc(S(=O)(=O)N3CCN(c4ccccc4)CC3)c2)CC1,18.1%,17.8µM*,2.0%,-0.5%,.,1.5%
COc1ccc2c3c(cccc13)N(C)N=C2C,-8.6%,0.1%,?,-6.3%,3.9%,21.2µM*
Cc1ccc2c(c1)=C(c1sc(N(C)c3ccc(O)cc3)nc1O)C(=O)N=2,-10.7%,-5.2%,4.0%,30.0%,.,37.7µM*
CCOc1ccc(N2C(=O)/C(=C/c3cccs3)N(C)C2=S)cc1,-5.0%,-1.9%,-7.7%,-3.8%,4.5%,-1.6%
Cc1[nH]nc2c1C(=O)CCC2,-4.5%,-1.7%,-26.8%,-12.2%,1.0%,7.52µM*
CN(C)S(=O)(=O)N1CCC(Oc2cccc(C(=O)NC3CCCCC3)c2)CC1,?,2.3%,?,-4.2%,.,15µM*
CCOc1ccc(N2C(=O)C3CCCN3C2=S)cc1 (stereo unspecified),-10.9%,-1.3%,5.9%,-3.5%,.,21.2µM*
COc1cccc(/C=N/NC(=O)CCn2nnc3ccccc32)c1,-4.7%,1.2%,5.8%,-11.9%,4.1%,7.52µM*
